According to ChEMBL document CHEMBL3988442, “University of Dundee, Small-Polar-MMV Screening Library” (2021):
Hit rate of the full screen: of about 48,000 compounds, about 13,000 (27%) showed an effect of 50% or more. The list shows a part of the results.

Each compound was assayed on Wolbachia pipientis (assay: Anti-Wolbachia Cell-Based Screen). Details: 5 µM.
Type: functional
Parameters: scale not given: in the data most compounds retested in dose-response had high values

Structure (SMILES)	Percent Effect [%]
CCOC(C)c1noc(CN2CCN(Cc3cccnc3)CC2)n1 (stereo unspecified)	-3.385
O=C(Cc1ccsc1)N1Cc2nc(CN3CCCCC3)oc2C1.O=C(O)C(F)(F)F	93.12
Cc1cccc(C(=O)N2CCN(S(C)(=O)=O)[C@@H](C)C2)c1C	-0.07044
COc1cccc(CC2CN(C3CCN(C(C)=O)CC3)CCO2)c1 (stereo unspecified)	-14.95
Cc1cc(CN(C)C(=O)NCc2ccco2)no1	6.91
COCC(=O)N1CCCC(C(=O)NCc2cc(CC(C)C)on2)C1 (stereo unspecified)	3.91
CCN1CC2(CC1=O)CN(C(C)=O)CCN(S(C)(=O)=O)C2 (stereo unspecified)	-3.303
O=C(NCc1cccs1)[C@H]1CC[C@@H]2[C@@H](CCN2c2ncccn2)O1.O=C(O)C(F)(F)F	16.99
O=C(CCOc1ccc(Cl)cc1)NCCCn1cccn1	101.2
Cc1nc(CN(C)C2CCN(Cc3cnc(C)s3)C2)no1 (stereo unspecified)	106.5
Cn1cccc1C(=O)N1CCC2(CCCN(CC3CC3)C2=O)C1 (stereo unspecified)	2.832
Cn1nc(CNC(=O)C2CCN(S(C)(=O)=O)CC2)cc1C1CC1	134.6
CC1(C)OCC2(CO1)CN(C(=O)c1ccccc1Cl)C2	5.486
CN1CC(C(=O)NC(C)(C)C)CC1=O (stereo unspecified)	0.8346
Cc1noc(C)c1CN1CC[C@H]2OCC[C@@H](C(=O)N3CCCO3)[C@H]2C1	-12.4
CCOC(=O)CC1CCCCN1C(=O)c1cc(=O)[nH]c(=O)[nH]1 (stereo unspecified)	3.722
CN(C)CCN(Cc1ccccc1)C(=O)C1=NNC(=O)CC1	-7.83
Cc1nc(C2CCCN2Cc2nnc(Cc3ccccc3)o2)no1 (stereo unspecified)	-12.76
COCCCN1CCN(C(=O)C(c2cccc(F)c2)N(C)C)CC1 (stereo unspecified)	-8.976
CC(C)CC(CCO)CNC(=O)N1CC(C)(C)C1(C)C (stereo unspecified)	-21.83
COc1ccc(CN2C[C@@H]3COC[C@]3(COc3cccnc3)C2)cc1.O=C(O)C(F)(F)F.O=C(O)C(F)(F)F	13.03
Cc1noc(C)c1Cc1nc(C2CC2)no1	-12.44
O=C(N1CCC(Oc2ccncc2)CC1)C1(c2ccc(F)cc2)CC1	4.458
COCC1CN(C(=O)c2cccc(C)n2)Cc2nccn2C1.O=C(O)C(F)(F)F (stereo unspecified)	-3.838
CCOc1ccc(NC(=O)N2CCOC(C(N)=O)C2)cc1C (stereo unspecified)	95.69
COc1ccc(Cc2ncc3c(n2)CN(C(=O)CO)C3)cc1	-17.5

Structure (SMILES)	Percent Effect [%]
O=C(CN1CCCCCC1=O)NC1CCc2nccn2C1 (stereo unspecified)	0.7111
CN(CCN1CCCC1=O)S(=O)(=O)CC1CCCC1	-3.28
CCn1nccc1CN(C)c1[nH]cnc2nc(C)nc1-2	80.56
COc1cc(N2CCN(Cc3ccc(C)o3)C(CCO)C2)nc(N)n1 (stereo unspecified)	-10.52
Cc1cnc(NCc2ccncc2)nc1-c1cnn(C)c1	107.1
COC(C(=O)N1CCN(Cc2noc(C)n2)CC1)c1ccccc1 (stereo unspecified)	-8.523
O=c1[nH]c2nc(NC3CC3)ncc2c(=O)n1-c1ccc(F)cc1	8.247
CCCOc1cc(C)ccc1NC(=O)NCCC(=O)N(C)C	-7.738
CC(C)C(=O)NC1CCCN(C(=O)c2cc3ccccc3cc2O)C1 (stereo unspecified)	101.9
Cc1noc(CCCc2nc(C3CCOC3)no2)n1 (stereo unspecified)	78.93
CC(C)C(=O)NC1CCCN(C(=O)c2ccccc2O)C1 (stereo unspecified)	105
Cc1ccc(OCCC(=O)N2CCCC(n3nc(C)nc3C)C2)cc1 (stereo unspecified)	93.22
CC1c2ncc(COc3cccnc3)n2CCN1C(=O)C1=CCCC1.O=C(O)C(F)(F)F (stereo unspecified)	6.564
O=S(=O)(Nc1cn[nH]c1)c1ccc(F)c(Br)c1	-20.95
O=C(NCc1cccs1)C1CN(C(=O)c2cccs2)CC12CCOCC2 (stereo unspecified)	-10.89
CCc1c(C)nn(C)c1NC(=O)N1CCCOC(Cn2cccn2)C1 (stereo unspecified)	-2.471
Cc1ccc([C@]2(O)CC[C@H]3CN(Cc4ccc(Cl)cc4Cl)C[C@H]32)nc1	121.2
COc1cccc(OCc2cc(C(=O)NC[C@H]3CCCN3)n[nH]2)c1	-9.254
Cc1nc(C)c(C)c(N(C)CCCc2nccn2C)n1	1.22
CCN(CC)C(=O)[C@@H]1C[C@H](N)CN1c1nnc(-c2ccccc2)s1	5.055
CN1CC(C(=O)Nc2ccc(OCC(F)(F)C(F)F)nc2)CC1=O (stereo unspecified)	108
Cc1ncccc1CNCC1CCN(CC(O)c2ccccc2)CC1 (stereo unspecified)	6.479
O=c1[nH][nH]cc1-c1ccnc(NCCc2cccc(O)c2)n1	135
CCCc1cnc(C)nc1NCCc1nc(C)cc(=O)[nH]1	11.65
COC(=O)CC1CCCCN1CC(=O)NCCc1ccc(F)cc1 (stereo unspecified)	106.1
CC(C)N(C)Cc1cnc2n1CCN(Cc1cccc(C#N)c1)C2	113.4

Structure (SMILES)	Percent Effect [%]
OC1(CN(Cc2cccnc2)C2CCCCC2)CNCCOC1 (stereo unspecified)	96.56
COCCCNc1c(-c2ccccc2)c(=O)c1=O	111.1
Cc1nn(C)c(N(C)C)c1CNCc1cccnc1OC(C)C	107.9
O=C(O)CCCc1ccc2c(c1)CC(=O)N2	-9.679
COc1ccc(CC(=O)N2C[C@@H]3COC[C@]3(CN(C)C)C2)cc1.O=C(O)C(F)(F)F	1.592
Cc1ccc(NC(=O)CC2Cn3ncnc3NC2=O)cc1C (stereo unspecified)	101.1
CC(C)c1nc(C2CCCN(C(=O)CCn3cncn3)C2)no1 (stereo unspecified)	109.8
CCC(C)NC(=O)c1cc(S(=O)(=O)N2CCCC2)c(C)s1 (stereo unspecified)	99.85
COCCN1CCC(c2cncc(N(C)C)n2)CC1	88.64
CN1CCN(Cc2n[nH]c(=O)n2CC2CCCCC2)CC1	12.01
CC(C)c1cc(COCCCC(=O)O)no1	94.89
Cn1cnc2c1C(COCC1CC1)CN(C(=O)c1cccs1)C2 (stereo unspecified)	-12.17
CC(=O)N1CC[C@H]2C(=O)N(c3ccsc3)CCO[C@H]2C1	-22.82
CN(CCc1ccccc1)c1cnn(Cc2ccccn2)c(=O)c1	5.151
O=C(Cc1ccc(S(=O)(=O)C(F)F)cc1)N1CCC1	-8.484
CCN1C(=O)CCC12CCCN(Cc1nccs1)C2.O=C(O)C(F)(F)F (stereo unspecified)	30.34
Cc1cccc(S(=O)(=O)N2C[C@@H]3OCCN(C(C)C)[C@@H]3C2)c1	-15.31
CC(=O)N1CCC2(CCN(C(=O)c3ccc(Cl)c(C(F)(F)F)c3)CC2)C1	-5.245
CC(=O)N1CCc2nc(-c3ccc(F)cc3)nc(NC(C)C)c2CC1	94.36
Cc1cc(N2CCC(NC(=O)CCc3cnn(C)c3)CC2)nc(C)n1	-6.539
CCN1CC(C(=O)N(C)Cc2ccon2)CC1=O (stereo unspecified)	8.13
COc1cc(C(=O)N2CCCS2(=O)=O)ccc1C	-0.1842
Cn1cc(CCCNS(=O)(=O)N2CCCC2c2ccco2)cn1 (stereo unspecified)	-2.203
O=C(O)c1cn(CC2CCCN(c3ccc4ccccc4n3)C2)nn1 (stereo unspecified)	-23.62
CC(NCC1CCN(CCO)CC1)c1ccc(C(F)(F)F)cc1 (stereo unspecified)	4.315
Oc1cc(CN2CCC(O)(Cn3ccnc3)CC2)nc2ccc(F)cc12	-18

Structure (SMILES)	Percent Effect [%]
COCc1noc(-c2ccc(N3CCC[C@H]3CO)nc2)n1	11.1
Cn1ccnc1C1CCN(CCN2CCOCC2)CC1	-3.118
Cc1cnn(CC2CCCN2Cc2coc(-c3cccs3)n2)c1 (stereo unspecified)	-13.53
COCc1cc(CN(C)C(=O)CCC(=O)Nc2cc(C)ccc2F)n[nH]1	-13.49
COc1ccc(C2=CCN(C(=O)CN(C)Cc3ccoc3)CC2)cc1	39.3
Cc1noc(C)c1-c1n[nH]c2c1CN(S(=O)(=O)c1ccsc1)CC2	10.76
CN1C(=O)C(c2ccccc2)CC12CCN(CCN)CC2 (stereo unspecified)	-103.7
COc1ccc(Cl)cc1NCC(=O)N(Cc1cccnc1)C1CC1	0.4709
Cc1nc(C2CCNCC2)cc(N2CCCC(C(=O)NCCCO)C2)n1 (stereo unspecified)	12.53
CC(NC(=O)C1=NN(C)C(=O)CC1)c1ccc(F)cc1F (stereo unspecified)	-12.15
Cc1cccc(C(=O)NCc2ccc(S(N)(=O)=O)cc2)n1	-0.8879
Cc1ncc2c(n1)CCCC2NC(=O)c1ccccc1C(=O)O (stereo unspecified)	116.6
Cc1cnn(CCNCCCOc2ccc3c(c2)OCO3)c1	2.747
O=S(=O)(N1CCOCC1)N1CCc2sccc2C1	7.177
CCn1cc(NC(=O)C2CCN(Cc3noc(C4CC4)n3)CC2)cn1	113.1
COC[C@@]12CCO[C@@H]1CCN(Cc1sccc1C)C2.O=C(O)C(F)(F)F	9.781
CNc1ncc(C(=O)N2CCCC(CO)(CCCOC)C2)cn1 (stereo unspecified)	-3.097
CN(C)c1cncc(C2CCCN(c3cnccn3)C2)n1 (stereo unspecified)	69.21
CCN1CCC(CNCc2cc(OC)ccc2OC)C1 (stereo unspecified)	4.75
O=C(c1cc(Br)ccc1Cl)N1CCN(Cc2ccco2)CC1	8.904
Nc1ccc(-c2cc(O)cc(CCC3CCCCN3)c2)cn1 (stereo unspecified)	-4.594
O=C(CCN1C(=O)CCC1=O)Nc1ccc(OCC(F)(F)F)nc1	-54.38
Cn1cc(N2C(=O)CC[C@@H]3[C@H]2CCN3Cc2nccs2)cn1.O=C(O)C(F)(F)F	92.26
